# From PubChem BioAssay
# Activity calls are given as the source filed them.
# Experiments:
# [1] = test system: Plasmodium falciparum Sir2 (PF13_0152, Sir2A); assay: Plasmodium falciparum Sir2A binding compounds – biochemical, small-molecule microarray, 635 nm fluorescence, primary screen (AID 1098); details: fluorescence 635 nm, higher = more signal;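 also: score merges spot fluorescence intensity with its signal-to-noise ratio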
# [2] = probe aDKK1 binding to arrayed compounds – biochemical, biotinylated probe, 635/667 nm fluorescence, primary screen (AID 1099); details: small-molecule microarray, higher = more signal;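 also: score merges 667nm spot fluorescence with signal to noise across triplicate slides; reference of the scale not given here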
# [3] = probe aCHRDL2 binding to arrayed compounds – biochemical, biotinylated probe, 635/667 nm fluorescence, primary screen (AID 1100); details: small-molecule microarray, higher = more signal
# [4] = change in splice reporter luminescence, either direction, cell-based, HEK293, spliceosome inhibition project, primary screen (AID 1101); details: HEK293 splicing luciferase reporter, 24 h, higher = more signal, called active from +8 up or from −8 down;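 also: HEK293 cells carrying a splicing-competent luciferase reporter gene; test concentration not given here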
# [5] = target: Fibroblast growth factor 10 (Homo sapiens) (UniProt O15520); assay: compounds binding fibroblast growth factor 10 – biochemical, small-molecule microarray, 635 nm fluorescence, primary screen (AID 1102); details: FGF10 binding, fluorescence 635 nm, higher = more signal
# Sequence of Fibroblast growth factor 10 (Homo sapiens) (O15520 whole entry, looked up): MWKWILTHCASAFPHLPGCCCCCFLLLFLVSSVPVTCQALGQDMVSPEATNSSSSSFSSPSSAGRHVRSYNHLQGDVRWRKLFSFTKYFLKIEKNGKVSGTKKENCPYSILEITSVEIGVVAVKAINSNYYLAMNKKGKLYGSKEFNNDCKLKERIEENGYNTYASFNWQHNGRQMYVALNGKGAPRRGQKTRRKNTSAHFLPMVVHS
# [6] = test system: glycogen synthase kinase-3 (GSK3A per assay name; protocol says GSK3B); assay: compounds binding glycogen synthase kinase-3 – biochemical, small-molecule microarray, 635 nm fluorescence, GSK3A, primary screen (AID 1103); details: fluorescence 635 nm, higher = more signal; also: the record names both GSK3A and GSK3B
# [7] = target: Epidermal growth factor receptor (Homo sapiens) (UniProt P00533); assay: compounds binding epidermal growth factor receptor – biochemical, small-molecule microarray, 635 nm fluorescence, primary screen (AID 1104); details: EGFR binding, higher = more signal;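 also: score merges 667 nm emission intensity with spot signal to noise over triplicate slides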
# Sequence of Epidermal growth factor receptor (Homo sapiens) (P00533 whole entry, looked up): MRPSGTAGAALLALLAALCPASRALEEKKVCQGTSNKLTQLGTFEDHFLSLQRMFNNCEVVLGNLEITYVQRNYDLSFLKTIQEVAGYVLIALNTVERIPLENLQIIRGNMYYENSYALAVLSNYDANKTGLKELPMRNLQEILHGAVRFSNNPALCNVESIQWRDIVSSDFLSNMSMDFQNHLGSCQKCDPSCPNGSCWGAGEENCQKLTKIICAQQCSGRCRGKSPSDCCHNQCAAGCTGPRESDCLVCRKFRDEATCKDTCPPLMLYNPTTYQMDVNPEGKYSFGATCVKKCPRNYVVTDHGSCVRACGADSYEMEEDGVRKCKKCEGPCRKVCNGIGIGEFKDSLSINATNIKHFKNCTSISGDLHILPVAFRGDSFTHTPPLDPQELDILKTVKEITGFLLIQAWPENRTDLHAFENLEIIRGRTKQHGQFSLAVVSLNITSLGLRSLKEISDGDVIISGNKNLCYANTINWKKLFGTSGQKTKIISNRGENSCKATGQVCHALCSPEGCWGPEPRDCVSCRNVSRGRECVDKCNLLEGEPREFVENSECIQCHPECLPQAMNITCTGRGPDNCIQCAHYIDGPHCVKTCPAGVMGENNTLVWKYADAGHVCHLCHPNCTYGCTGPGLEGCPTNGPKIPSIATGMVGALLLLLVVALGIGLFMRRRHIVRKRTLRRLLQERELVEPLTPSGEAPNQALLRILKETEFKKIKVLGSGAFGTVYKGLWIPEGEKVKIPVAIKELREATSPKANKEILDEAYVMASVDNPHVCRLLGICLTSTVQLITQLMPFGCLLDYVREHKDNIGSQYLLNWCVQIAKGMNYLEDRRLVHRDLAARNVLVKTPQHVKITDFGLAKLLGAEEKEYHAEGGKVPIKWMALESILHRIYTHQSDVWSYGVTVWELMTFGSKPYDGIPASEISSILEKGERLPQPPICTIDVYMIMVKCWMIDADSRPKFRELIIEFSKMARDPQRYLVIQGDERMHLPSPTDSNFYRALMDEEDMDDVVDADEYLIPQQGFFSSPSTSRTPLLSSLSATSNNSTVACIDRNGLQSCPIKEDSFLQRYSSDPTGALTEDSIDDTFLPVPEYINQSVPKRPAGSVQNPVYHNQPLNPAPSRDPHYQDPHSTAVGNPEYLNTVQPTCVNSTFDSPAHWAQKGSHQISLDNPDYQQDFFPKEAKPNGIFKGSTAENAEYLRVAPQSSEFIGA
# [8] = target: Follistatin-related protein 3 (Homo sapiens) (UniProt O95633); assay: compounds binding follistatin-related protein 3 – biochemical, small-molecule microarray, 635 nm fluorescence, primary screen (AID 1105); details: FSTL3 binding, higher = more signal;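 also: score merges emission near 667 nm and signal to noise per printed spot across three slides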
# Sequence of Follistatin-related protein 3 (Homo sapiens) (O95633 whole entry, looked up): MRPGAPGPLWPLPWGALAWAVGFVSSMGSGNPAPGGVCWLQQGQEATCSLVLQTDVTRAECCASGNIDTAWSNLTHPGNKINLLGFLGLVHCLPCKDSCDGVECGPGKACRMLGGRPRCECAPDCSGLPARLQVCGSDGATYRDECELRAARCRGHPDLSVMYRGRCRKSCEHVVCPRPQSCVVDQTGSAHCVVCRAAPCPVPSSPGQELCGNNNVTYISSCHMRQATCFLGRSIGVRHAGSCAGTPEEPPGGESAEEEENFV
# [9] = target: Dickkopf-related protein 1 (Homo sapiens) (UniProt O94907); assay: small molecules binding DKK1 protein – biochemical, small-molecule microarray, 635 nm fluorescence scan, primary screen (AID 1106); details: higher = more signal;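 also: score merges emission near 667 nm with signal to noise over three replicate slides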
# Sequence of Dickkopf-related protein 1 (Homo sapiens) (O94907 whole entry, looked up): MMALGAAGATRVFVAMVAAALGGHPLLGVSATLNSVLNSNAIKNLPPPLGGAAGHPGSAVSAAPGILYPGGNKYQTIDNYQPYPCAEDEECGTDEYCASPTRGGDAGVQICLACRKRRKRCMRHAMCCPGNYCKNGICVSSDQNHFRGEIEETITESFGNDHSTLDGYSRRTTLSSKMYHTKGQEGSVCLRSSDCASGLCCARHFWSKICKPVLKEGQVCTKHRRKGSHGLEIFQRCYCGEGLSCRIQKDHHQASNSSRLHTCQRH
# [10] = test system: Inhibin beta A chain (activin A); assay: small molecules binding activin A – biochemical, small-molecule microarray, 635 nm fluorescence scan, primary screen (AID 1107); details: INHBA, higher = more signal;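 also: mouse activin A protein probed at 4.33 µg/mL on printed slides; score merges bound-protein fluorescence near 667 nm with spot signal-to-noise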
Compound,composite z-score [1],composite z-score [2],composite z-score [3],z-score [4],composite z-score [5],composite z-score [6],composite z-score [7],composite z-score [8],composite z-score [9],composite z-score [10]
C=C(COC)C(=O)CC[C@@H](OC(=O)c1ccccc1-c1ccccc1C(=O)O)c1ccc(CO)o1,1.51,-0.4,-0.69,-1.24 (inactive),1.57,0.464,0.109,0.399,1.14,0.466
COC(=O)[C@@]1(Cc2ccc(OC)cc2)[C@H]2c3cc(C(=O)N4CCCC4)n(CCN4CCOCC4)c3C[C@H]2CN1C(=O)c1ccccc1,1.25,2.6,1.52,0.0643 (inactive),1.35,0.325,0.947,0.629,-0.138,0.492
COc1ccccc1CN1C(=O)c2ccccc2[C@](Cc2ccccc2I)(C(=O)NC2CC2)[C@@H]1c1ccc(CO)cc1,1.58,-0.617,0.042,0.0417 (inactive),1.23,1.33,0.385,1.29,0.974,0.154
O=c1cccc(-c2ccccc2)o1,0.906,-0.196,-0.186,0.92 (inactive),0.421,0.211,-0.648,-0.337,-0.1,1.4
CCCNC(=O)[C@@]1(C)c2ccccc2C(=O)N(Cc2cc(F)cc(C(F)(F)F)c2)[C@H]1c1ccc(CO)cc1,1.25,0.0202,0.995,-0.377 (inactive),-1.02,-0.552,-0.668,-0.286,-1.44,-0.496
C=C(C(=O)CC[C@@H](OC(=O)c1cccnc1)c1ccc(CO)o1)C(C)C,0.392,-0.174,-0.36,1.38 (inactive),1.16,0.803,0.152,0.933,0.479,1.04
O=C1OCC=C[C@H]2OC34C=CCN(CCN5CCOCC5)C(=O)[C@H]3N(CCCCCCO)C(=O)[C@@H]4[C@@H]12 (stereo not given in full),1.18,-0.148,0.251,0.364 (inactive),-0.231,-0.162,-0.0057,0.376,0.0105,1.35
CC(C)C[C@@H]1NC(=O)[C@@H]2C[C@H](C(=O)NCCCCN(C)C)[C@H](c3ccc(O)cc3)N2C1=O,0.791,0.147,0.874,0.619 (inactive),-1.42,-0.439,-1.29,-0.401,-0.283,-0.134
Cc1ccc(N2C(=O)c3ccccc3[C@](C)(C(=O)NCCN3CCOCC3)[C@@H]2c2ccc(CO)cc2)nc1,0.0614,0.0511,0.858,0.219 (inactive),-1.01,-1.73,-1.41,-1.74,-0.979,-0.472
